Most compounds without a hit are left out; they make up all but 22% or so of the library.
CYP2C19 inh: blocks human cytochrome P450 2C19. P33261. CYP2C19 Supersomes, luciferin-H EGE luminescence, 30 min. inhibition, % at 5 µM. actives 21% (n = 96,000);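 active = CYP2C19 inhibition above a set limit at 5 µM in the primary screen, cut at about 50% in these data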;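 note: plate controls were negative control wells for no effect and 2.5 mM tranylcypromine positive control for full effect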
CYP2C19 act: activators of human cytochrome P450 2C19; P33261; recombinant CYP2C19, luciferin-H EGE luminescence; stronger effect = higher value; 0 = fully inhibited enzyme, 1 = untreated enzyme; activation factor at 5 µM; 96,000 tested, under 10 active; AID 1025;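 active = activation factor of at least 2 at 5 µM in the primary screen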;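 note: 0 = wells with 2.5 mM tranylcypromine and 1 = vehicle-only wells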
CYP2C9 activ: CYP2C9 (human) activation | P11712 | recombinant CYP2C9, luciferin-H conversion, luminescence; stronger effect = higher value; factor 1 = untreated enzyme, 0 = blocked | activation factor at 5 µM | actives 1.4% (n = 96,000) | AID 1024;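 active = activation factor of 2 or more for CYP2C9 at a 5 µM dose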;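 note: 0 = sulfaphenazole-blocked wells and 1 = vehicle-only wells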
Target sequence (P11712 whole entry, looked up): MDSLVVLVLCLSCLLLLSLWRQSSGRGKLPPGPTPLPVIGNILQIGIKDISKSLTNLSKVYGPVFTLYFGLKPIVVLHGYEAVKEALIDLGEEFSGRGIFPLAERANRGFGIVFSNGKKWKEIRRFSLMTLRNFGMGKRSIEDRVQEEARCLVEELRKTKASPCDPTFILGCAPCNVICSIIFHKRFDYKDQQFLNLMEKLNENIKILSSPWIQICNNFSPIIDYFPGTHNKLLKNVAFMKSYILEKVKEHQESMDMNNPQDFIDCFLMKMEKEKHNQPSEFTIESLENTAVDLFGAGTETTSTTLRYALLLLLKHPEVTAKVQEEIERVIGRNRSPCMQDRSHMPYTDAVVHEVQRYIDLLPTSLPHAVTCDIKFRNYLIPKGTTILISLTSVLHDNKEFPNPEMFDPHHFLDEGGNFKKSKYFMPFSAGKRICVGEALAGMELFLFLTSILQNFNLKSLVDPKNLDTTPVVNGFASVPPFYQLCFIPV
Measles CPE: protection of cells from measles virus; actives 1.5% (n = 140,000); AID 841; protection (pct of control), % at 4 µM; Measles virus-infected cells, CPE protection, absorbance; in the data active = protection mostly above about 24%, no sharp cut-off; inactive = mostly below about 26%
CYP2C9 inhib: inhibitors of human CYP2C9; inhibition, % at 5 µM; CYP2C9 Supersomes, luciferin-H conversion, luminescence; P11712; actives 20% (n = 96,000);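 active = blocking of liver enzyme CYP2C9 beyond about 50% at 5 µM, limit read from the data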
* = called active by the depositor.

O=C(NNc1ccc([N+](=O)[O-])cc1[N+](=O)[O-])C1C2CCCCC21 (stereo not drawn) was read as Measles CPE 5.
`CCOC(=O)c1cccc(NC(=O)C(C)N2C(=O)c3ccccc3C2=O)c1` (stereo not drawn) gave CYP2C19 inh 57*, CYP2C19 act 0.4, CYP2C9 activ 0, Measles CPE 9 and CYP2C9 inhib 97*.
CCOC(=O)c1cccc(NC(=O)CSc2nnc(-c3cccnc3)n2CC)c1 was read as CYP2C19 inh 53*, CYP2C19 act 0.5, CYP2C9 activ 0.4, Measles CPE 2 and CYP2C9 inhib 64*.
COc1cc(OC)c(OC)cc1NC(=O)CC1COc2ccccc2O1 (stereo not drawn) was read as Measles CPE 8.
Screening COc1ccc(S(=O)(=O)N(Cc2ccc(OC)c(OC)c2)Cc2ccco2)cc1 returned CYP2C19 inh 59*, CYP2C19 act 0.4, CYP2C9 activ 0.5, Measles CPE 9 and CYP2C9 inhib 46.
`Fc1ccccc1CNc1cc(Cl)cc(Cl)c1` gave Measles CPE 15.
For CCc1cc(=O)oc2cc(C)c3c(C)coc3c12 the results were CYP2C19 inh 63*, CYP2C19 act 0.4, CYP2C9 activ 0.8, Measles CPE 7 and CYP2C9 inhib 17.
Screening Cc1cccc(C)c1OCC(O)Cn1nnc2ccccc21 (stereo not drawn) returned CYP2C19 inh 59*, CYP2C19 act 0.4, CYP2C9 activ 0.8, Measles CPE 1 and CYP2C9 inhib 17.
CCOC(=O)C(=CNc1ncccc1C)C(=O)OCC was read as Measles CPE 1.
Screening COc1ccccc1S(=O)(=O)Cc1ccc(C(=O)N2CCN(c3ccccc3)CC2)o1 returned CYP2C19 inh 24, CYP2C19 act 0.8, CYP2C9 activ 0.8 and CYP2C9 inhib 22.
For O=C(NN1CCOCC1)c1cc(-c2ccccc2)nc2ccccc12 the results were CYP2C19 inh 1, CYP2C19 act 1, CYP2C9 activ 0.9, Measles CPE 8 and CYP2C9 inhib 10.
COc1cc2c(C(=O)N3CCN(c4ccccc4C)CC3)c(C)oc2cc1Br was read as CYP2C19 inh 60*, CYP2C19 act 0.4, CYP2C9 activ 0.3, Measles CPE 10 and CYP2C9 inhib 72*.
For CC(=O)Nc1ccc(N2CCCC2)cc1 the results were CYP2C19 inh 7, CYP2C19 act 0.9, CYP2C9 activ 1.2, Measles CPE 9 and CYP2C9 inhib -16.
O=C1CCCC2=C1C(c1ccncc1)c1c(nc(SCc3ccccc3Cl)[nH]c1=O)N2 (stereo not drawn) was read as CYP2C19 inh 85*, CYP2C19 act 0.2, CYP2C9 activ 0.1, Measles CPE 7 and CYP2C9 inhib 95*.
For O=S(=O)(c1ccc(F)cc1)n1ccc(-c2cccc(OCc3c(F)cccc3Cl)c2)n1 the results were CYP2C19 inh 36, CYP2C19 act 0.6, CYP2C9 activ 0.1, Measles CPE 3 and CYP2C9 inhib 88*.
c1coc(Cn2c(SCc3nc4ccccc4[nH]3)nnc2-c2cccs2)c1 was read as CYP2C19 inh 98*, CYP2C19 act 0, CYP2C9 activ 0.1, Measles CPE 6 and CYP2C9 inhib 92*.
Screening O=C(NC1CCCCC1)C1CN(S(=O)(=O)c2ccccc2)CCN1S(=O)(=O)c1ccccc1 (stereo not drawn) returned CYP2C19 inh 12, CYP2C19 act 0.9, CYP2C9 activ 0.8, Measles CPE 5 and CYP2C9 inhib 16.
Screening CSc1nc(C)cc(OCCNS(=O)(=O)c2cc(C)ccc2C)n1 returned CYP2C19 inh 40, CYP2C19 act 0.6, CYP2C9 activ 0.5, Measles CPE 2 and CYP2C9 inhib 46.
CCOC(=O)c1c(-c2ccccc2)csc1NC(=O)c1cc(S(=O)(=O)N2CCOCC2)ccc1C was read as Measles CPE 3.
For Cc1ccc(NC(=O)CS(=O)CC(=O)N(CC(=O)NC2CCCC2)c2cc(C)ccc2C)cc1 (stereo not drawn) the results were CYP2C19 inh 35, CYP2C19 act 0.7, CYP2C9 activ 0.3, Measles CPE 6 and CYP2C9 inhib 71*.
For CN(C)S(=O)(=O)c1cccc(C(=O)Nc2ccccc2Cl)c1 the results were CYP2C19 inh 16, CYP2C19 act 0.8, CYP2C9 activ 0.6, Measles CPE 18 and CYP2C9 inhib 40.
O=C(c1ccccc1)c1nc2ccccc2n(CCCn2c(=O)c(C(=O)c3ccccc3)nc3ccccc32)c1=O was read as CYP2C19 inh 74*, CYP2C19 act 0.3, CYP2C9 activ 0, Measles CPE 12 and CYP2C9 inhib 97*.

Screening data as filed in PubChem BioAssay.
